Among all 200,000 compounds or so, about 5,100 (2.5%) were called active. This excerpt belongs to a sample that is enriched for actives. Unmarked numbers belong to inactive results.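 The calls were made as follows: active = activation above the screen-wide mean activation plus 3 SD (cut at about 130% in these data); inactive = the rest.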

The values that follow come from PubChem BioAssay AID932 (The Scripps Research Institute Molecular Screening Center, 2007).

The assay is described as follows: STAT1 signaling activators, primary screen, cell-based, HTS, luciferase reporter (AID 932).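 Also: raw ratio to IFN-gamma control signal so 100% means no change and 0% no light.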 The note with it: NIH 3T3 STAT1-luciferase reporter, IFN-gamma, luminescence; at 5.5 µM; hits give high values; 100% = IFN-gamma alone, no compound.
Turning to `Cc1cccc(-n2cnc(C(=O)NNC(=S)Nc3ccccc3)c2)n1`, the activation (% of control) was 92%.
In the case of `N=c1c2c(-c3ccccc3)c(-c3ccccc3)n(Cc3ccccc3)c2ncn1CCCO` it was 102%; in that of `Brc1cccc(-c2nnc3n2CCC3)c1`, 101%.
In the case of `O=C(O)CC1S/C(=N\N=C/c2ccccc2O)N(c2ccc(O)cc2)C1=O` (stereo not drawn) it was 102%.
In the case of `CCNc1nc(-c2cc3ccccc3o2)cs1` it was 176% (active); in that of `O=C(NNC(=O)C1C2CCC(C2)C1C(=O)O)c1ccc(Cl)cc1` (stereo not drawn), 110%.
Consider `Cn1cccc1C(C#N)c1ccccc1C#N` (stereo not drawn), for which the activation (% of control) was 100%.
In the case of `C/C(=N\NS(=O)(=O)c1ccc(Br)cc1)c1cccs1`, the activation (% of control) is 95.4%.
`Cn1c(=O)c2c(ncn2CCc2ccccc2)n(C)c1=O`: the activation (% of control) was 101%.
In the case of `CCC(O)C1CCN(Cc2cn(-c3ccc(OC)cc3)nc2-c2cccc(F)c2)CC1` (stereo not drawn) it was 107%; in that of `Cc1ccc(-n2c(C)cc(C(=O)CSc3nnc4ccccn34)c2C)cc1`, 150% (active).
Take `COc1cccc(C(=O)Nc2ccc(N3CCCC3)cc2)c1`: the activation (% of control) was 127%.
For the molecule `O=C(Nc1nnc(C2COc3ccccc3O2)o1)c1ccc(F)cc1` (stereo not drawn), the activation (% of control) was 98.5%.
In the case of `O=C(/C=C/c1ccccc1)c1ccoc1` it was 98%; in that of `COc1cccc(CNC(=O)CCC2CCCN(C(=O)c3ccoc3C)C2)c1` (stereo not drawn), 105%.
For the molecule `COc1ccc(/C=N/NC(=O)Cn2cc(C(F)(F)F)ccc2=O)cc1`, the activation (% of control) was 97.9%.
In the case of `CC1=C(C(=O)N(C)C)C(c2ccccc2OC(F)F)NC(=O)N1` (stereo not drawn) it was 104%.
In the case of `COc1ccc(-c2cn3cccnc3n2)cc1` it was 118%; in that of `CN=c1scc(-c2cc(OC)ccc2OC)n1/N=C/c1c(C)[nH]c2ccccc12`, 112%; in that of `Cc1cccc(-n2cnc(C(=O)Nc3cccnc3)c2)n1`, 140% (active).
For the molecule `CN(C)c1ccc(C=NCCc2ccc(S(N)(=O)=O)cc2)cc1`, the activation (% of control) was 101%.
In the case of `COc1ccc2nc(/N=C(\N)NC(=O)Nc3ccccc3)nc(C)c2c1` it was 104%; in that of `Cc1ccc2nc3n(c(=O)c2c1)CCC3`, 106%; in that of `CCn1ncc(CNC(=O)C2(C)CC2(Br)Br)c1C` (stereo not drawn), 90%.
In the case of `CCOC(=O)c1ccc2c(c1)nc(C)n2CC` it was 130% (active); in that of `O=C1NC(c2ccc(-c3ccccc3[N+](=O)[O-])o2)C(C(=O)c2ccc(Cl)cc2)C(O)(C(F)(F)F)N1` (stereo not drawn), 102%.
Turning to `Cc1cc(Oc2ccccc2)nc(N2CCOCC2)n1`, the activation (% of control) was 100%.
`COc1ccc(NC(=S)N2N=CCC2c2ccccc2)cc1` (stereo not drawn): the activation (% of control) is 135% (active).
